Test results as given in PubChem BioAssay AID2391 (Southern Research Specialized Biocontainment Screening …, 2010).
Hit rate of the full screen: of about 310,000 compounds, about 410 (0.13%) were called active. Another 2% or so got no clear call; they are omitted. How the calls were made is not given here. These entries were drawn from the full list. Potency and affinity values are given separately.

test: RSV antiviral activity via CPE protection, HEp-2 cells, primary 10 µM value included (AID 2391); settings: RSV-induced CPE inhibition, at 10 µM, active compounds read high

CPE inhibition, inactive:
CCOc1ccc(OCCNC(=O)c2oc3ccccc3c2COC)cc1 2.63%
O=C1CCCCC1C(=O)c1cn(-c2ccc(Cl)c(Cl)c2)nn1 (configuration not stated) 1.71%
N#Cc1c(N2CCCCC2)nc(N)c2c(N)nc3c(c12)CC(c1ccccc1)O3 (configuration not stated) 18.6%
O=C(O)c1cc2nc(-c3ccccc3)cc(-c3ccccc3)n2n1 0.05%
CN1CCN(C(=O)c2cc3nc(-c4ccccc4)cc(-c4ccccc4)n3n2)CC1 -2.59%
O=C(c1cc2nc(-c3ccccc3)cc(-c3ccccc3)n2n1)N1CCCC1 -1.34%
CC1CCN(C(=O)c2cc3nc(-c4ccccc4)cc(-c4ccccc4)n3n2)CC1 -0.54%
COc1cc(C2C(C#N)=C(N)Oc3c2oc(CO)cc3=O)ccc1OC(C)C (configuration not stated) 0.67%
Cc1c(C)c2c(OCC(=O)NCc3ccccn3)cc3c(c2oc1=O)CCC(C)(C)O3 -0.55%
Cn1c(C(O)c2ccccc2)nc(Cl)c1Cl (configuration not stated) 2.93%
COc1ccc(-n2c(=O)c3ccccc3n(CC(=O)NC3CCCC3)c2=O)cc1 0.83%
C#CCOCCOCCOCCNc1nc(N2CCOCC2)nc(N2CCN(C(=O)CCCCCCCCCCNC(=O)[C@@H]([C@H](C)O)n3cc(C)nn3)CC2)n1 2.9%
C#CCOCCOCCOCCNc1nc(N2CCN(C(=O)CCCCCCCCCCNC(=O)[C@H](CCCCN)n3cc(C)nn3)CC2)nc(N2CCN(C(=O)CCCCCCCCCCNC(=O)[C@@H]([C@H](C)O)n3cc(C)nn3)CC2)n1 8.35%
CCOc1ccc(C(C)=O)cc1Cn1c(=O)oc2ccccc21 9.32%
O=c1[nH]c(C2CCN(S(=O)(=O)/C=C/c3ccccc3)CC2)nc2c1nnn2Cc1ccccc1 76.1%
O=c1[nH]c(C2CCN(S(=O)(=O)c3ccc(F)cc3)CC2)nc2c1nnn2Cc1ccc2c(c1)OCCO2 64.8%
O=c1[nH]c(C2CCN(S(=O)(=O)c3ccc4c(c3)OCCO4)CC2)nc2c1nnn2Cc1cccc(F)c1 67.8%
Cc1ccc(Cn2nnc3c(=O)[nH]c(C4CCN(S(=O)(=O)c5ccc(F)cc5)CC4)nc32)cc1 13.9%
Cc1ccc(Cn2nnc3c(=O)[nH]c(C4CCN(S(=O)(=O)c5ccccc5F)CC4)nc32)cc1 84.2%
O=c1[nH]c(C2CCN(S(=O)(=O)c3ccccc3)CC2)nc2c1nnn2Cc1ccccc1 19.1%
O=c1[nH]c(C2CCN(S(=O)(=O)c3ccccc3F)CC2)nc2c1nnn2Cc1ccc(F)cc1 39%
O=c1[nH]c(C2CCN(S(=O)(=O)c3ccc4c(c3)OCCO4)CC2)nc2c1nnn2Cc1ccc(F)cc1 63.7%
